Screening data: PubChem, National Center for Advancing Translational Sciences (NCATS)
NS1 function inh: blocks influenza NS1 protein function; Potency, µM (series often up to 46.1 µM), for inactives: at the highest dose activity, positive = more growth; hit rate 0.4% among 270,000; AID 2326; note: potency is the fitted concentration of half-maximal effect; actives are rising curves; nearly all actives have a fitted effect of over 50% in size
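OD600 was taken as the measure of yeast growth restored by compound in an NS1-expressing S. cerevisiae strain. Cells had been washed out of glucose medium and diluted 1:100 into galactose -URA medium, pH 6.0.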
Pf growth 48h: inhibits P. falciparum growth in the first generation, 48 h; P. falciparum luciferase growth in erythrocytes, 48 h; Potency, µM (top dose mostly 28.7 µM), for inactives: at the highest dose activity change, negative = inhibition, most hits filed as inhibitors; AID 504832; hit rate 5.9% among 310,000; active = well fitted inhibition curve with a large enough effect; inconclusive = small, poorly fitted or top-dose-only effect, or another doubt; inactive = no such curve, though single readings can be large or run the other way; note: potency is the fitted concentration of half-maximal effect; % is set by controls: 0 for no effect and ±100 for the full control effect
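Luciferase-expressing parasites in RBCs, 2% Hct / 0.1% parasitemia final; RPMI 1640 + 0.5% Albumax; 37 C, 5% CO2, one generation; luminescence read-out, lower signal = inhibition.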
CHX counter: counter-screen hit for Shiga toxin inhibitors, cycloheximide; cell reporter, cycloheximide protein synthesis inhibition counterscreen; max response, %; hit rate 12% among 300,000; AID 2314; in the data active = max response mostly above about 13%, no sharp cut-off; inactive = mostly below about 14%; note: read at 38.3 µM for the half of the compounds with a filed dose; 0% is about no effect
Shiga inhibitor: Shiga toxin inhibition | hit rate 9.2% among 290,000 | AID 2315 | Vero cells, Shiga toxin protein synthesis inhibition reporter | inhibition, % at 38.7 µM; in the data active = inhibition mostly above about 28%, no sharp cut-off; inactive = mostly below about 43%; note: 0% is about no effect
SARS PLpro yeast: inhibitors of SARS-CoV papain-like protease in yeast; S. cerevisiae expressing SARS-CoV PLpro, growth rescue; Potency, µM (highest dose often 32.9 µM), inactives show at the highest dose activity, positive = growth rescue, most hits filed as activators; hit rate 0.19% among 330,000; note: potency is the fitted concentration of half-maximal effect; 0% is about no effect; nearly all actives have a fitted effect of over 55% in size
Pf growth 96h: inhibits malaria parasite growth, 96 h; hit rate 6.9% among 320,000; AID 504834; Potency, µM (top dose mostly 28.7 µM), inactives show at the highest dose activity change, negative = inhibition, actives largely listed as inhibitors; P. falciparum luciferase reporter growth, 96 h; active = well fitted inhibition curve with a large enough effect; inconclusive = small, poorly fitted or top-dose-only effect, or another doubt; inactive = no such curve, though single readings can be large or run the other way; note: potency is the fitted concentration of half-maximal effect; % is set by controls: 0 for no effect and ±100 for the full control effect
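Plates of compound plus infected erythrocytes (2% hematocrit, 0.05% parasitemia final) incubate 96 hours, 37 C, 5% CO2. Detection reagent added; reduced luminescence from the parasites' luciferase reporter flags inhibition.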
Starred values were filed as active, the others as inactive; ? = inconclusive; / = no result given; + = active, no number. The list is not random: actives were taken first. Their share in the collection is about 21%. Unless noted, calls come from the whole dose curve.

SMILES | NS1 function inh | Pf growth 48h | CHX counter | Shiga inhibitor | SARS PLpro yeast | Pf growth 96h
Cc1ccc2c(c1)c1c(c(=O)n(-c3ccccc3C)c(=O)n1CC(=O)NCC1CCCO1)n2C (centres undefined) | 7% | ? | -1 | 1 | 0% | 9.3µM*
O=C(COC(=O)c1cc[n+]([O-])cc1)Nc1ccc(F)c([N+](=O)[O-])c1 | 19% | 5% | -2 | -5 | -11% | -4%
COc1ccc(/C=N/Nc2nncc3ccccc23)c(OC)c1 | 0% | 233% | 51* | 106* | 0% | 212%
O=C(O)/C(=C\c1ccc(Br)cc1)NC(=O)c1cccs1 | 4% | 33% | -3 | 12 | 0% | 30%
CC(=O)N1c2ccc3ccccc3c2C2C=CCC2C1c1ccc(Br)cc1 (centres undefined) | 10% | 5.9µM* | 8 | -13 | -12% | 46%
Cc1ccnc(N/C=C(/NC(=O)c2ccccc2)C(=O)N/N=C\c2ccc(Cl)cc2)n1 | -4% | 74% | 10 | 2 | 3% | 71%
Cc1ccc(-c2nn(-c3ccccc3)cc2/C=C(\C#N)C(=O)NCc2ccccc2)cc1 | 12% | 14% | -1 | 9 | 5% | 44%
CCOc1ccc(CCNC(=O)C2CCN(c3nn4c(=O)cc(C)nc4s3)CC2)cc1 | 3% | 10µM* | -3 | -30 | 1% | 59%
CCOc1ccc(CN2CCN(C3CCSCC3)CC2CCO)cc1 (centres undefined) | 4% | 25% | 1 | -7 | 0% | ?
O=c1c(-c2ccc([N+](=O)[O-])cc2)coc2c(O)c(O)ccc12 | 6% | ? | 23* | 57* | -1% | ?
CCCOC(=O)c1ccc(NC(=O)c2cc(=O)[nH]c3ccccc23)cc1 | -3% | -6% | -2 | 1 | -1% | 45%
Cc1ccc(OCCSCc2nc3ccccc3[nH]2)cc1 | -89% | ? | -3 | -6 | 1% | ?
CSCC[C@H](NC(=O)[C@@H](NC(=O)[C@H](CCC(=O)O)NC(=O)[C@H](CCSC)NC(=O)[C@H](CC(N)=O)NC(=O)[C@H](CCC(=O)O)NC(=O)[C@H](CC(N)=O)NC(=O)[C@H](CO)NC(=O)[C@H](C)N)[C@@H](C)O)C(=O)O | / | / | 7 | 37 | / | /
CC1CC(C)CN(S(=O)(=O)c2ccc(C(=O)OCC(=O)NCCN3C(=O)CSC3=O)cc2)C1 (centres undefined) | / | 24% | -3 | -16 | -2% | 47%
CC(C)c1ccc(NC(=O)CCNC(=O)Cn2ccc3ccccc3c2=O)cc1 | 16% | 21% | -7 | -4 | 1% | 36%
Cc1cc(=O)n2[nH]c(-c3ccc(C(C)(C)C)cc3)cc2n1 | -1% | 2.9µM* | 12 | 20 | 0% | 4.7µM*
COc1ccc(OCC(O)CNC(=O)Nc2ccccc2)cc1 (centres undefined) | 0% | 37% | -1 | -6 | 0% | 35%
COc1cc(CNc2ccc(C(=O)O)cc2)cc(Br)c1OCC(=O)NC(C)(C)C | -1% | -11% | -2 | 7 | 2% | -2%
Fc1ccccc1/C=N/Nc1nc(-c2ccccn2)nc2ccccc12 | 6% | 2.3µM* | 1 | 1 | -2% | ?
CN(Cc1ccccc1)S(=O)(=O)c1ccc(Cl)c(C(=O)NCCc2ccccn2)c1 | -3% | 37% | 2 | -8 | -1% | -8%
COc1cccc(S(=O)(=O)NCC(=O)Nc2ccc(C(C)(C)C)cc2)c1 | -4% | ? | -1 | 11 | -5% | ?
Cc1cc(NC2CCCC2)n2ncc(-c3ccccc3)c2n1 | -7% | 32% | 23* | 17 | -7% | -77%
Clc1ccc(COc2ccccc2CNCc2cccnc2)cc1 | -10% | / | -5 | -13 | 5% | 4.7µM*
O=C(O)c1cc(Cl)c(Cl)cc1C(=O)NCc1ccco1 | 8% | 4% | -1 | -7 | 0% | ?
C/C(=N\NS(=O)(=O)c1ccc(C(C)(C)C)cc1)c1ccccc1 | -1% | 17% | 6 | 2 | -4% | ?
SMILES | NS1 function inh | Pf growth 48h | CHX counter | Shiga inhibitor | SARS PLpro yeast | Pf growth 96h
O=C1NC(c2cccc(Br)c2)=N/C1=C\c1ccco1 | 22% | 42% | 70* | 86* | -18% | 82%
C=CCN=C1SC(C)C(=O)N1S(=O)(=O)c1ccccc1 (centres undefined) | ? | 6% | -1 | -13 | 4% | 7.4µM*
CN(CC(=O)NC1CCCc2ccccc21)S(=O)(=O)c1cccs1 (centres undefined) | 4% | -11% | 2 | -6 | 16% | ?
NC(=O)CSc1nnc(-c2ccc3c(c2)OCO3)o1 | / | 425% | 28* | 75* | 0% | 175%
Cc1ccc(C(=O)NNc2cc(N3CCCC3)nc(N3CCCC3)n2)cc1 | -8% | 4.7µM* | 2 | -8 | -7% | -8%
CC(Cc1cccs1)NC(=O)Nc1cccc(Cl)c1 (centres undefined) | -79% | / | 59* | 69* | -29% | ?
COc1ccc2nc3sc(C(=O)NCCN4CCc5ccccc5C4)cc3cc2c1 | 2% | 9.3µM* | 43* | 53* | 8% | ?
Nc1nc(-c2ccc(Br)cc2)cc(C(F)(F)F)n1 | 1% | / | 0 | -5 | -1% | -16%
N#CCCN(NC1=NS(=O)(=O)c2ccccc21)C(=O)c1ccccc1Br | 3% | 15% | -3 | -2 | 1% | 3.3µM*
COc1ccc(C#Cc2c(-c3ccccc3)n(C)c3ccccc23)cc1 | / | / | / | / | -2% | /
CCOC(=O)C1=C(C)NC(=O)NC1c1ccc(NC(C)=O)cc1 (centres undefined) | 3% | 6% | -2 | -12 | -4% | 6%
O=S(=O)(c1ccc(Cl)cc1)c1cnc(-c2cccnc2)nc1-c1ccccc1 | 9% | ? | -5 | -15 | 4% | ?
CCOc1nc(Nc2ccc(OC)cc2)nc(OCC)n1 | -11% | -12% | -3 | -7 | 2% | /
CCOc1cc(-c2ccccc2)nc(N)n1 | ? | 130% | 49* | 106* | 30% | -8%
Cc1nc2ccc(NC(=O)N(C)c3ccccc3)cc2s1 | -5% | 98% | 40* | 55* | 5% | 106%
O=C(Nc1cccc(-c2ccc(N3CCCCC3)nn2)c1)c1ccco1 | / | -60% | / | / | -6% | -9%
Clc1ccc(CSc2nnc(-c3ccncc3)o2)c(Cl)c1 | -9% | ? | -4 | -3 | -4% | 71%
Clc1ccc(SCc2nc3ccccc3[nH]2)cc1 | -73% | 62% | 49* | + | -28% | 99%
Cn1ccnc1SCC(=O)Nc1ccc(Oc2ccccc2)cc1 | -46% | 25% | 24* | 55 | -7% | 66%
CCCN(C(=O)C1=COCCO1)c1c(N)n(Cc2ccccc2)c(=O)[nH]c1=O | / | 10% | / | / | 0% | -3%
O=C1N=c2ccccc2=C1c1sc(NS(=O)(=O)c2ccccc2)nc1O | / | 31% | 12 | -4 | 1% | 20%
Cc1ccc(NC(=S)NNS(=O)(=O)c2ccc3ccccc3c2)cc1Cl | / | 23% | -1 | -7 | -3% | -25%
Fc1cccc(F)c1-n1c(CN2CCCCC2)csc1=S | / | ? | -4 | -16 | -4% | 12µM*
